In PubChem BioAssay (EPA / NIEHS):
Inconclusive results are not listed. Active and inactive are the calls of the source. How the source made its calls: active means hit-call score of the fitted dose curve at least 0.9, where 1 is the maximum; inconclusive means response in the unintended direction; inactive means score below 0.9.

biological target: human RAR-related Orphan Receptor gamma (RORg), RORC (gene 6097) (UniProt P51449); experiment: ATG_RORg_TRANS: Attagene TRANS-FACTORIAL HepG2 Assay for human RAR-related Orphan Receptor gamma (RORg) (AID 2283011)
Protocol: ATG_TRANS is a cell-based, multiplexed-readout assay that uses HepG2, a human liver cell line, with measurements taken at 24 hours after chemical dosing in a 24-well plate.ATG_RORg_TRANS is one of 30 assay component(s) measured or calculated from the ATG_TRANS assay. It is designed to make measurements of mRNA induction, a form of inducible reporter, as detected with fluorescence intensity signals by Reverse transcription polymerase chain reaction (RT-PCR) and Capillary electrophoresis technology.Data from the assay component ATG_RORg_TRANS was analyzed into 1 assay endpoint. This assay endpoint, ATG_RORg_TRANS, was analyzed in the positive analysis fitting direction relative to DMSO as the negative control and baseline of activity. Using a type of inducible reporter, measures of mRNA for gain-of-signal activity can be used to understand the reporter gene at the transcription factor-level as they relate to the gene RORC. Furthermore, this assay endpoint can be referred to as a primary readout, because this assay has produced multiple assay endpoints where this one serves a reporter gene function. To generalize the intended target to other relatable targets, this assay endpoint is annotated to the nuclear receptor intended target family, where the subfamily is orphan.
Human liver HepG2 cells are transiently transfected with multiple reporter transcription units (MRTUs) in 6-well plates using FuGene 6 reagent (Roche; 3 ml FuGene/1 mg DNA). The MRTU constructs are regulated by a cis-regulating element (promoter). […] A major difference between the CIS and TRANS system is that in CIS activities of endogenous TFs are measured, whereas the TRANS assay evaluates changes in activities of exogenous, chimeric NR-Gal4 proteins. […] At the end of 24 hour incubation, total RNA was isolated using TriZol reagent (Invitrogen). The isolated RNA is then reverse-transcribed using oligo(dT) primer and Mo-MLV reverse transcriptase (Invitrogen) with DNAse I (Ambion) treatment for 30 min. The one-tenth of the produced cDNA was amplified by PCR using Taq DNA polymerase (Invitrogen) and two reporter sequence-specific primers. The PCR products were fluorescently labeled by primer extension with 6-arboxyfluorescein (6-FAM) 5'-labeled reporter sequence-specific primer (2 min at 95 C, 20 s at 68 C and 10 min at 72 C) and these products were digested with 5U of HpaI (New England Biolabs) for 2h at 37 C. The fragments were purified using Qiaquick PCR columns (Qiagen), analyzed on an ABI 3130xL genetic analyzer (Applied Biosystems) with peak positions identified by using a set of X-rhodamine (ROX)-labeled MapMarker1000 molecular weight standards (BioVentures). The raw capillary electrophoresis data was processed using Attagraph software (Attagene).

Chain of human RAR-related Orphan Receptor gamma (RORg), RORC (gene 6097) (P51449 whole entry, looked up): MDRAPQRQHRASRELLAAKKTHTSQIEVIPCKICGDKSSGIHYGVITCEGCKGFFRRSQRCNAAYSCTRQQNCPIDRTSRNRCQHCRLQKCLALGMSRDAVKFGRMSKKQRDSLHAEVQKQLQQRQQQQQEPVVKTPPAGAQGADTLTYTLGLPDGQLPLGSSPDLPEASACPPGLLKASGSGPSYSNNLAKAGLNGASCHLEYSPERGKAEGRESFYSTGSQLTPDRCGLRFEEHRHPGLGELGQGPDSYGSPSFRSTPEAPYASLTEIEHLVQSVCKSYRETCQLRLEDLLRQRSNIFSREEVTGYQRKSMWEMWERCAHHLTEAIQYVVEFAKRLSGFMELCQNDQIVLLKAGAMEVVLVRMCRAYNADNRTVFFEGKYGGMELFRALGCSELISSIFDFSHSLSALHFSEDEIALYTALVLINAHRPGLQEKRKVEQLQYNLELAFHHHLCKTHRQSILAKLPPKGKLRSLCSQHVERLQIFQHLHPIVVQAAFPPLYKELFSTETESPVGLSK

outcome, inactive:
O=C(O)c1cccc(Oc2ccccc2)c1, CC(C)CCO, CC(C)(O)c1coc(S(=O)(=O)NC(=O)Nc2c3c(cc4c2CCC4)CCC3)c1, COc1ccc2sc(C(=O)Nc3nnn[nH]3)c(OC(C)C)c2c1, CCc1cc(SCc2sc(-c3ccc(C(F)(F)F)cc3)nc2CN2CCN(c3ccc(OC)cc3)CC2)ccc1OCC(=O)O, NC(=O)NO, CCOC(=O)COc1ccc2c(c1)CC(NCC(O)c1cccc(Cl)c1)CC2 (stereo not drawn), Cc1c(-c2cccnc2)c2ccccc2n1CCCCC(=O)O, CC(C)CCCCCCCOC(=O)CCCCC(=O)OCCCCCCCC(C)C, CC(O)CN(CCN(CC(C)O)CC(C)O)CC(C)O (stereo not drawn), Clc1nc(Cl)c(Cl)c(Cl)c1Cl, O=C(OC[C@H]1O[C@@H](OC(=O)c2cc(O)c(O)c(OC(=O)c3cc(O)c(O)c(O)c3)c2)[C@H](OC(=O)c2cc(O)c(O)c(OC(=O)c3cc(O)c(O)c(O)c3)c2)[C@@H](OC(=O)c2cc(O)c(O)c(OC(=O)c3cc(O)c(O)c(O)c3)c2)[C@@H]1OC(=O)c1cc(O)c(O)c(OC(=O)c2cc(O)c(O)c(O)c2)c1)c1cc(O)c(O)c(OC(=O)c2cc(O)c(O)c(O)c2)c1, CCNc1ccccc1, CNS(=O)(=O)c1cc(C(=O)N2CCC(CCN3C4CCC3CC(n3c(C)nc5ccccc53)C4)(c3cccc(F)c3)CC2)c(Cl)cc1F (stereo not drawn), COc1cccc(-c2ccc(/C=C\CN3CCCCCC3)cc2Cl)c1, CC(=O)c1ccc2c(c1)[C@H](NC(=O)c1ccc(F)cc1)[C@@H](O)C(C)(C)O2, CCCCC(CC)COC(=O)c1ccc(C(=O)OCC(CC)CCCC)cc1 (stereo not drawn), CC(C)=CCCC(C)=CC=O, CCC(C)(C)C(=O)O[C@H]1C[C@@H](C)C=C2C=C[C@H](C)[C@H](CC[C@@H]3C[C@@H](O)CC(=O)O3)[C@H]21, C=CC(=C)CCC=C(C)C, On1ccccc1=S, CC(C)=CCC/C(C)=C/CO, CCCCC(CC)COC(=O)CCCCCCCCC(=O)OCC(CC)CCCC (stereo not drawn), COC(=O)c1c(Cl)c(Cl)c(C(=O)OC)c(Cl)c1Cl, COc1ccc(/C=C/S(=O)(=O)NC(=O)c2ccc(C)cc2Cl)cc1, Nc1cccc(N)c1, CCCCCCCCCCCCc1ccccc1, CC[C@H]1CC[C@H](NCc2cc3c(cc2OC)[C@H]2C[C@H]2C(=O)N3C)[C@H](c2ccccc2)N1, O=C1CCCCCN1, Cc1ccc(N)cc1O, Nc1nc2ncc(CNc3ccc(C(=O)N[C@@H](CCC(=O)O)C(=O)O)cc3)nc2c(=O)[nH]1, CC/C(=C\C(=N/O)C(N)=O)C(C)[N+](=O)[O-] (stereo not drawn), CCCCCCCCCCCCCCCO
